# Measured values reported in PubChem BioAssay.
# Inconclusive results are not listed. The source made the active and inactive calls.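 The calls were made as follows, unless noted: active = inhibition over a set limit, the all-compound mean plus 3 SD, in both replicate runs; inconclusive = over that limit in just one replicate run; inactive = at or under that limit in both runs.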
# Test: viability of PTEN-null HCT116 cells – cell-based, HCT116 clonal line, CellTiter-Glo, pilot screen (AID 824;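 active = viability at or below 27.92% in each of two runs, the all-compound median minus 4 SD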;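 also: 0% = 20 µM Hyamine control and 100% = vehicle cell control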)
# Details: HCT116 PTEN-deleted viability, 60 h, at 10 µM, active compounds read low
row,Compound,viability
1,O=C(Cn1c(=O)[nH]c2ccsc2c1=O)NC1CCCCC1,93.9% (inactive)
2,Cc1cc(Nc2ccc(F)cc2Cl)n2nc(C)nc2n1,99.6% (inactive)
3,COc1ccc(C)cc1NC(=O)CSc1nnc(-c2ccc(C)cc2)o1,86.8% (inactive)
4,c1ccc(OCCOCCSc2ncccn2)cc1,98.4% (inactive)
5,Fc1cc2nc(-c3ccncc3)[nH]c2cc1F,94.6% (inactive)
6,Cc1cc(N)n2ncc(-c3cccc(Br)c3)c2n1,71.8% (inactive)
7,COc1cccc(-c2cc(C(=O)Nn3cnnc3)c3ccccc3n2)c1,94.6% (inactive)
8,CC(=O)C1C(c2ccc(O)cc2)NC(=O)NC1(O)C(F)(F)F (stereo not given),98.7% (inactive)
9,O=C(O)c1ccc(CSc2nnc(-c3ccco3)o2)cc1,96.6% (inactive)
10,CC1Cn2c(nnc2-c2cccc(N)c2)S1 (stereo not given),100% (inactive)
11,Cc1cccc(-n2c(Cc3cc(=O)[nH]c(=O)[nH]3)nnc2SC(C)C)c1,97.7% (inactive)
12,COc1ccc(C2(O)CCN(C(=O)c3ccc4c(c3)OCO4)CC2)cc1,101% (inactive)
13,O=C(Nc1cccc2c1CCCC2)c1ccc(Br)o1,68% (inactive)
14,CCCNC(=O)NCCc1c(C)[nH]c2ccccc12,99% (inactive)
15,CCCC(=O)NC(C)c1nc2ccccc2n1CC (stereo not given),94.4% (inactive)
16,CCCN(CCC)S(=O)(=O)c1ccc(C(=O)NCc2ccc3c(c2)OCO3)cc1,80.3% (inactive)
17,CCCNc1nc2c(c(=O)n(C)c(=O)n2C)n1Cc1ccc(F)cc1,79.1% (inactive)
18,c1ccc(-c2ccccc2-n2cnnn2)cc1,95.3% (inactive)
19,COc1cccc(-c2nc(CS(=O)CC(=O)O)c(C)o2)c1 (stereo not given),99.5% (inactive)
20,N=c1n(CCOc2ccccc2)c2ccccc2n1CCN1CCOCC1,85.8% (inactive)

row,Compound,viability
1,COc1ccc(CCNc2ncnc3nc[nH]c23)cc1OC,84.7% (inactive)
2,CCSc1sccc1C1C(C#N)=C(N)N(c2cccnc2)C2=C1C(=O)CC(C)(C)C2 (stereo not given),93.2% (inactive)
3,Cc1nc(CNS(=O)(=O)c2ccccc2F)cs1,91.5% (inactive)
4,CC(=O)N(c1ccc(C)cc1)C1C=CS(=O)(=O)C1 (stereo not given),105% (inactive)
5,CCc1cccc(C)c1NC(=O)C1CCCO1 (stereo not given),88.1% (inactive)
6,Nc1nc2n(n1)C(c1ccccc1Cl)CC(c1ccc(F)cc1)N2 (stereo not given),88.8% (inactive)
7,N#Cc1ccc(N2CCN(C(=O)c3cccc(F)c3)CC2)c(F)c1,87.8% (inactive)
8,CCn1ccc(C(=O)Nc2ccc(Cl)cn2)n1,93.9% (inactive)
9,CCOC(=O)c1cn(-c2ccccc2)nc1-c1cccnc1,93.5% (inactive)
10,CCOC(=O)c1c(C)n(C)c2ccc(OCC(O)CN(CC)CC)cc12 (stereo not given),81.5% (inactive)
11,O=C(NCCC1=CCCCC1)NC1CCCCC1,87.3% (inactive)
12,CC(=O)Nc1ccc(-n2c(C)c(C(C)=O)c(C(C)=O)c2C)cc1,101% (inactive)
13,COCCOC(=O)C1=C(C)NC2=C(C(=O)CC(C)(C)C2)C1c1ccc2c(c1)OCO2 (stereo not given),87.4% (inactive)
14,CCOc1ccccc1Nc1ncnc2c1cnn2-c1ccccc1,91.1% (inactive)
15,O=C1NCCCC1C(=O)N1CCN(C(=O)c2ccco2)CC1 (stereo not given),98.6% (inactive)
16,CCC(=O)NCCn1c(C)cc2ccccc21,92% (inactive)
17,CCCCNC(=O)Nc1cc(C(=O)OC)ccc1C,91.4% (inactive)
18,CCOc1ccc(N=Cc2c(O)cc(C)oc2=O)cc1,101% (inactive)
19,CC(C)C(NS(=O)(=O)c1ccc2c3c(cccc13)C(=O)N2)C(=O)O (stereo not given),93.6% (inactive)
20,Cc1ccc(NC(=O)c2cc(-c3cccc(O)c3)on2)cc1C,87% (inactive)

# Test: RAM pathway blockade in budding yeast – dse1pr::URA3 reporter, 5-FOA selection, pilot screen (AID 869);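 also: 0% = DMSO wells with no growth and 100% = 10 µM 1-NA-PP1 with full growth; RAM network block rescues cells from 5-FOA so hits raise OD615 growth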
# Details: S. cerevisiae dse1pr::URA3 5-FOA growth, OD615, 2 d; at 10 µM; active compounds read high; strain carries analog-sensitive mutant Cbk1 kinase
row,Compound,inhibition
1,O=C(Cn1c(=O)[nH]c2ccsc2c1=O)NC1CCCCC1,1.41% (inactive)
2,Cc1cc(Nc2ccc(F)cc2Cl)n2nc(C)nc2n1,1.51% (inactive)
3,COc1ccc(C)cc1NC(=O)CSc1nnc(-c2ccc(C)cc2)o1,2.09% (inactive)
4,c1ccc(OCCOCCSc2ncccn2)cc1,0.395% (inactive)
5,Fc1cc2nc(-c3ccncc3)[nH]c2cc1F,0.625% (inactive)
6,Cc1cc(N)n2ncc(-c3cccc(Br)c3)c2n1,0.315% (inactive)
7,COc1cccc(-c2cc(C(=O)Nn3cnnc3)c3ccccc3n2)c1,1.52% (inactive)
8,CC(=O)C1C(c2ccc(O)cc2)NC(=O)NC1(O)C(F)(F)F (stereo not given),2.78% (inactive)
9,O=C(O)c1ccc(CSc2nnc(-c3ccco3)o2)cc1,0.595% (inactive)
10,CC1Cn2c(nnc2-c2cccc(N)c2)S1 (stereo not given),1.52% (inactive)
11,Cc1cccc(-n2c(Cc3cc(=O)[nH]c(=O)[nH]3)nnc2SC(C)C)c1,1.72% (inactive)
12,COc1ccc(C2(O)CCN(C(=O)c3ccc4c(c3)OCO4)CC2)cc1,0.965% (inactive)
13,O=C(Nc1cccc2c1CCCC2)c1ccc(Br)o1,2.19% (inactive)
14,CCCNC(=O)NCCc1c(C)[nH]c2ccccc12,1.35% (inactive)
15,CCCC(=O)NC(C)c1nc2ccccc2n1CC (stereo not given),0.97% (inactive)
16,CCCN(CCC)S(=O)(=O)c1ccc(C(=O)NCc2ccc3c(c2)OCO3)cc1,2.21% (inactive)
17,CCCNc1nc2c(c(=O)n(C)c(=O)n2C)n1Cc1ccc(F)cc1,0.88% (inactive)
18,c1ccc(-c2ccccc2-n2cnnn2)cc1,1.77% (inactive)
19,COc1cccc(-c2nc(CS(=O)CC(=O)O)c(C)o2)c1 (stereo not given),1.31% (inactive)
20,N=c1n(CCOc2ccccc2)c2ccccc2n1CCN1CCOCC1,0.845% (inactive)

row,Compound,inhibition
1,COc1ccc(CCNc2ncnc3nc[nH]c23)cc1OC,0.57% (inactive)
2,CCSc1sccc1C1C(C#N)=C(N)N(c2cccnc2)C2=C1C(=O)CC(C)(C)C2 (stereo not given),0.9% (inactive)
3,Cc1nc(CNS(=O)(=O)c2ccccc2F)cs1,0.335% (inactive)
4,CC(=O)N(c1ccc(C)cc1)C1C=CS(=O)(=O)C1 (stereo not given),0.6% (inactive)
5,CCc1cccc(C)c1NC(=O)C1CCCO1 (stereo not given),0.695% (inactive)
6,Nc1nc2n(n1)C(c1ccccc1Cl)CC(c1ccc(F)cc1)N2 (stereo not given),2.58% (inactive)
7,N#Cc1ccc(N2CCN(C(=O)c3cccc(F)c3)CC2)c(F)c1,2.12% (inactive)
8,CCn1ccc(C(=O)Nc2ccc(Cl)cn2)n1,1.48% (inactive)
9,CCOC(=O)c1cn(-c2ccccc2)nc1-c1cccnc1,1.63% (inactive)
10,CCOC(=O)c1c(C)n(C)c2ccc(OCC(O)CN(CC)CC)cc12 (stereo not given),1.71% (inactive)
11,O=C(NCCC1=CCCCC1)NC1CCCCC1,1.33% (inactive)
12,CC(=O)Nc1ccc(-n2c(C)c(C(C)=O)c(C(C)=O)c2C)cc1,0.515% (inactive)
13,COCCOC(=O)C1=C(C)NC2=C(C(=O)CC(C)(C)C2)C1c1ccc2c(c1)OCO2 (stereo not given),0.175% (inactive)
14,CCOc1ccccc1Nc1ncnc2c1cnn2-c1ccccc1,2.2% (inactive)
15,O=C1NCCCC1C(=O)N1CCN(C(=O)c2ccco2)CC1 (stereo not given),-0.03% (inactive)
16,CCC(=O)NCCn1c(C)cc2ccccc21,1.91% (inactive)
17,CCCCNC(=O)Nc1cc(C(=O)OC)ccc1C,1.55% (inactive)
18,CCOc1ccc(N=Cc2c(O)cc(C)oc2=O)cc1,1.21% (inactive)
19,CC(C)C(NS(=O)(=O)c1ccc2c3c(cccc13)C(=O)N2)C(=O)O (stereo not given),1.71% (inactive)
20,Cc1ccc(NC(=O)c2cc(-c3cccc(O)c3)on2)cc1C,3.14% (inactive)
